Data as given in ChEMBL document CHEMBL3988442, “University of Dundee, Small-Polar-MMV Screening Library” (2021).
For some of these results: Potency and affinity values are given separately.

Assays:
Set-up in all cases: scale not given: direction of the effect not stated beside the values
[1] = molecular target: Protein translocase subunit SecA (Escherichia coli (strain K12)) (UniProt P10408); experiment: Assay to Identify E. coli SecA ATPase Inhibitors; assay type: functional; conditions: 30 µM
[2] = molecular target: T1, Ubiquitin-activating enzyme e1, putative (Leishmania donovani (strain BPK282A1)) (UniProt E9BSI1); experiment: Leishmania donovani Ubiquitin Activating Enzyme (LdE1); assay type: functional; conditions: 30 µM
T1 sequence (whole entry): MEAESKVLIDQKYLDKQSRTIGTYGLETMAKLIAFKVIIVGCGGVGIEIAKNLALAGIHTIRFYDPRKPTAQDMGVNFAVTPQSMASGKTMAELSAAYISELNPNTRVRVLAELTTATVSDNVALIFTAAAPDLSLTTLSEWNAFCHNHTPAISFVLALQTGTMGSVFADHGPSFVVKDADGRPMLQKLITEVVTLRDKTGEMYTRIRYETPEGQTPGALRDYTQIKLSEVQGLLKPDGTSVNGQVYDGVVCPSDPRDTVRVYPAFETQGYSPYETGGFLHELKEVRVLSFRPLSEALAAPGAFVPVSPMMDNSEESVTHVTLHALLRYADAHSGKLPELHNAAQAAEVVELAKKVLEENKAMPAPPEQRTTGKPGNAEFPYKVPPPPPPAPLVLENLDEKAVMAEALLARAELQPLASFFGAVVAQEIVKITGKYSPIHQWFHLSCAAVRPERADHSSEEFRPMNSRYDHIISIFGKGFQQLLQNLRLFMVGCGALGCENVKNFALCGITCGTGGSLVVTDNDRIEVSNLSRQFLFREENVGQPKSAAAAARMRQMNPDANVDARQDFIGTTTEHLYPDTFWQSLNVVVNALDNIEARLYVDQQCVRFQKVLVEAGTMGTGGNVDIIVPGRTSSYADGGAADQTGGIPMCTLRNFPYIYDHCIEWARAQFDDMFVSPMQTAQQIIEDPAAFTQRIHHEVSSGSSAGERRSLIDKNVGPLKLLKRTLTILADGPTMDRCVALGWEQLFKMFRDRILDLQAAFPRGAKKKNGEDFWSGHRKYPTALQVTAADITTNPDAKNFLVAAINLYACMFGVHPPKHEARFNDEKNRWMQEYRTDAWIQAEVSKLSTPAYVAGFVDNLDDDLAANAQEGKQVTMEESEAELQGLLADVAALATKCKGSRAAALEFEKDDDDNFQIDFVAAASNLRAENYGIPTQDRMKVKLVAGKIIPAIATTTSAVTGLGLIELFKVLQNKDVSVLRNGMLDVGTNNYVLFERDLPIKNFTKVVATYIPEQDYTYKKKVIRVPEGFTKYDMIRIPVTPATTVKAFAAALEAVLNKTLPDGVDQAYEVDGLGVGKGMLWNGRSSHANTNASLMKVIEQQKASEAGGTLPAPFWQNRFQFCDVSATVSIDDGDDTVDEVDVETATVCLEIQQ

[3] = molecular target: AMP-activated protein kinase, AMPK (Homo sapiens) (UniProt P54646+O43741+P54619+Q9UGJ0+Q9Y478+Q13131+Q9UGI9); experiment: AMP-dependent Kinase enzyme assay. An in vitro enzyme assay that detects ADP turnover that is directly proportional to AMPK activity. This uses naive AMPK that is activated during the assay with MK-8722; assay type: functional; conditions: 30 µM
[4] = molecular target: Sialic acid-binding Ig-like lectin 9 (Homo sapiens) (UniProt Q9Y336); experiment: Hs-Siglec9 ALPHAscreen SOP 20170721; conditions: 10 µM
Trypanosoma cruzi = experiment: Trypanosoma cruzi phosphomannomutase and mannose-1-phosphate guanylyltransferase assay; assay type: functional; conditions: 10 µM
[5] = molecular target: T2, Arginase-2, mitochondrial (Homo sapiens) (UniProt P78540); experiment: in vitro enzyme assay to detect the production of urea directly proportional to the activity of Arginase II; assay type: functional; conditions: 33.3 µM; further: in the data most compounds retested in dose-response had high values
T2 sequence (whole entry): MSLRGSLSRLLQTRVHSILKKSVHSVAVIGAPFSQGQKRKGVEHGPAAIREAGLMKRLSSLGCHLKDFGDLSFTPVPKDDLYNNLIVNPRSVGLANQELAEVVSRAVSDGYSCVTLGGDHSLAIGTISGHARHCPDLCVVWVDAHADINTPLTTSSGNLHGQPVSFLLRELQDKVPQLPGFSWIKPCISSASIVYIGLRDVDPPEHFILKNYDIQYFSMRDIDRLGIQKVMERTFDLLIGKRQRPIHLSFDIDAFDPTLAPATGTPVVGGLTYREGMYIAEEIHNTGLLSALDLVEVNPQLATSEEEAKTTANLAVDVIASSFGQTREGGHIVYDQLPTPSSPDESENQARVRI

[6] = molecular target: T3, Proteasome subunit beta (Trypanosoma cruzi) (UniProt O96673); experiment: Trypanosoma cruzi proteasome chymotrypsin-like activity (TcProtChymo) assay.; further: in the data most compounds retested in dose-response had high values; assay type: functional; conditions: 9.37 µM
T3 sequence (whole entry): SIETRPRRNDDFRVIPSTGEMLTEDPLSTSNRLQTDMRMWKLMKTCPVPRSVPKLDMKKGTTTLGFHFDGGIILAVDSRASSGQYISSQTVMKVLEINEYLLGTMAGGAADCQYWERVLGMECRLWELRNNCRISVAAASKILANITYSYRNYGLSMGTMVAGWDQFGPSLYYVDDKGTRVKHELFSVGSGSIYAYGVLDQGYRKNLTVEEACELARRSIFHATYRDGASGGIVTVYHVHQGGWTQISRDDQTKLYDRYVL

Homo sapiens = organism: Homo sapiens; experiment: To identify inhibition of the IFN signalling (Jak-Stat) pathway via expression of an eGFP reporter gene under the control of an IFN-stimulated response element (ISRE) containing MxA promoter.; assay type: functional; conditions: 30 µM
[7] = molecular target: T4, Tyrosyl-tRNA synthetase, putative (Trypanosoma cruzi (strain CL Brener)) (UniProt Q4DSP6); experiment: Trypanosoma cruzi tyrosyl tRNA synthetase (TcYRS) _High Tyrosine SOP; assay type: functional; conditions: 30 µM; further: in the data most compounds retested in dose-response had high values
T4 sequence (whole entry): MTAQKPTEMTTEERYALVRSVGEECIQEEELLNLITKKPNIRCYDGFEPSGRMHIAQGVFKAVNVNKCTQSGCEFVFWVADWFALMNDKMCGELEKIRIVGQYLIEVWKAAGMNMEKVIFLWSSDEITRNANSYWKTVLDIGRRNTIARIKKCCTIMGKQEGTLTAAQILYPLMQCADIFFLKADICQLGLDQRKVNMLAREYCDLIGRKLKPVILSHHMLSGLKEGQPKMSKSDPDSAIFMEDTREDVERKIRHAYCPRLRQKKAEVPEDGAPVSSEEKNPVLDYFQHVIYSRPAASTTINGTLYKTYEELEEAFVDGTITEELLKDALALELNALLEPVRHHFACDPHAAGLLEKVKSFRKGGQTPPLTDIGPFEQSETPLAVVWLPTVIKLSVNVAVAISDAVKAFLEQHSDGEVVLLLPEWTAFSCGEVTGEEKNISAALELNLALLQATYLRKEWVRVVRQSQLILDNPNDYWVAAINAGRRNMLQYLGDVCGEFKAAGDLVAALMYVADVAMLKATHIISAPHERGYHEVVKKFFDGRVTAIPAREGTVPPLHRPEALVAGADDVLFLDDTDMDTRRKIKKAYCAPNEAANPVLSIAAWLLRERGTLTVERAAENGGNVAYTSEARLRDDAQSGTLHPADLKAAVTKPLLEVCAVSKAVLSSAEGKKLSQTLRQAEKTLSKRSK

[8] = molecular target: T4, Tyrosyl-tRNA synthetase, putative (Trypanosoma cruzi (strain CL Brener)); experiment: Trypanosoma cruzi tyrosyl tRNA synthetase (TcYRS) SOP; assay type: functional; conditions: 30 µM
[9] = molecular target: Chromo domain-containing protein 1 (Saccharomyces cerevisiae (strain ATCC 204508 / S288c) (Baker's yeast)) (UniProt P32657); experiment: ScCHD-1 Enzyme Inhibition Assay; assay type: functional; conditions: 30 µM; further: in the data most compounds retested in dose-response had high values
Chromo domain-containing protein 1 (Saccharomyces cerevisiae (strain ATCC 204508 / S288c) (Baker's yeast)), sequence (P32657 whole entry, the tested form may be a part): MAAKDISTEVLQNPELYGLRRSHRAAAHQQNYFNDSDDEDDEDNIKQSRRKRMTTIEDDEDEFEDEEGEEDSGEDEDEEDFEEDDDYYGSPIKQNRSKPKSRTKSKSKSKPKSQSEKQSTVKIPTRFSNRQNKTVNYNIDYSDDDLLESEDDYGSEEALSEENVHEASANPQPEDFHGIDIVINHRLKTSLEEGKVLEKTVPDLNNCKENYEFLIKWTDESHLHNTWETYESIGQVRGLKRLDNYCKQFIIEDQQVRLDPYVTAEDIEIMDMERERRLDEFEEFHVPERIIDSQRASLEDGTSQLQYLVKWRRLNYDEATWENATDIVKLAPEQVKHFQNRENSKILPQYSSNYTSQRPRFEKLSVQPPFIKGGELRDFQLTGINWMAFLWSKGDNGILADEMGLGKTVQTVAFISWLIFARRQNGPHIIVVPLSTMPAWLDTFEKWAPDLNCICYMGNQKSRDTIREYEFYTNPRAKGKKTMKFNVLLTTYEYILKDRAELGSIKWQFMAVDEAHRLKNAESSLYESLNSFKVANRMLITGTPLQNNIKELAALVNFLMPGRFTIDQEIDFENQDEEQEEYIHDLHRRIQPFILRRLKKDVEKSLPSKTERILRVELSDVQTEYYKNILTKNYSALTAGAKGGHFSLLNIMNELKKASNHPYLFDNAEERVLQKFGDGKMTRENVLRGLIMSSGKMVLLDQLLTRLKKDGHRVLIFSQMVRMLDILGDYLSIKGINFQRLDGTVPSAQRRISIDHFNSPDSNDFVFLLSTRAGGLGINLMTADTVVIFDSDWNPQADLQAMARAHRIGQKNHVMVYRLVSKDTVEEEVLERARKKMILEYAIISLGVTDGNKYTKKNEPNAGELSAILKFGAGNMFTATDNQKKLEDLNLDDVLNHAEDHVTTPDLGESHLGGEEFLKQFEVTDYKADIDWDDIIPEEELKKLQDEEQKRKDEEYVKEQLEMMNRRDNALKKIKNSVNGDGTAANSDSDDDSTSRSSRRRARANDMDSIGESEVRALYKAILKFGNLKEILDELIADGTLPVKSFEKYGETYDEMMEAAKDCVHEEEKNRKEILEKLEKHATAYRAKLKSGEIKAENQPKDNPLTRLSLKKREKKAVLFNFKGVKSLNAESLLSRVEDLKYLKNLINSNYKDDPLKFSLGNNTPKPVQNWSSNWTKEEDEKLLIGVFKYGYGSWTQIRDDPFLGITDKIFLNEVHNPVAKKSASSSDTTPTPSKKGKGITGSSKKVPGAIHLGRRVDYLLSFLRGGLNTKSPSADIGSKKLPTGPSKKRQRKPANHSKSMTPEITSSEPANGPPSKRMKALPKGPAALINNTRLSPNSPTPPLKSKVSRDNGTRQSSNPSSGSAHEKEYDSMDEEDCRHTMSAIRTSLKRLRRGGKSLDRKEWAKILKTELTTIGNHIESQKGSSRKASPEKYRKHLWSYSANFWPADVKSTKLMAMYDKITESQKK

Sialic acid-binding Ig-like lectin 9 (Homo sapiens), sequence (Q9Y336 whole entry): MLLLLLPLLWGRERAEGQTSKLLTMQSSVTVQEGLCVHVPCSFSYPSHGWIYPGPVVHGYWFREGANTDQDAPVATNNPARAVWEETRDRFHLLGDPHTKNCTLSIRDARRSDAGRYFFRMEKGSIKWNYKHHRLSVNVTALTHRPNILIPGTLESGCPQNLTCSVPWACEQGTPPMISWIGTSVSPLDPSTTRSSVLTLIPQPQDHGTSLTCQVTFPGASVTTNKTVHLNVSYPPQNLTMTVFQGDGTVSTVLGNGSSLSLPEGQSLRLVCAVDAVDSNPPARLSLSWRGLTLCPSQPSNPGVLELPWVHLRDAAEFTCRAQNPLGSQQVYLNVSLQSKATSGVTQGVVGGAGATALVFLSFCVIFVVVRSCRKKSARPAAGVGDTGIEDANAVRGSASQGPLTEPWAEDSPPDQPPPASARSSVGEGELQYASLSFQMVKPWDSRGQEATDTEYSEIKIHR
Protein translocase subunit SecA (Escherichia coli (strain K12)), sequence (P10408 whole entry): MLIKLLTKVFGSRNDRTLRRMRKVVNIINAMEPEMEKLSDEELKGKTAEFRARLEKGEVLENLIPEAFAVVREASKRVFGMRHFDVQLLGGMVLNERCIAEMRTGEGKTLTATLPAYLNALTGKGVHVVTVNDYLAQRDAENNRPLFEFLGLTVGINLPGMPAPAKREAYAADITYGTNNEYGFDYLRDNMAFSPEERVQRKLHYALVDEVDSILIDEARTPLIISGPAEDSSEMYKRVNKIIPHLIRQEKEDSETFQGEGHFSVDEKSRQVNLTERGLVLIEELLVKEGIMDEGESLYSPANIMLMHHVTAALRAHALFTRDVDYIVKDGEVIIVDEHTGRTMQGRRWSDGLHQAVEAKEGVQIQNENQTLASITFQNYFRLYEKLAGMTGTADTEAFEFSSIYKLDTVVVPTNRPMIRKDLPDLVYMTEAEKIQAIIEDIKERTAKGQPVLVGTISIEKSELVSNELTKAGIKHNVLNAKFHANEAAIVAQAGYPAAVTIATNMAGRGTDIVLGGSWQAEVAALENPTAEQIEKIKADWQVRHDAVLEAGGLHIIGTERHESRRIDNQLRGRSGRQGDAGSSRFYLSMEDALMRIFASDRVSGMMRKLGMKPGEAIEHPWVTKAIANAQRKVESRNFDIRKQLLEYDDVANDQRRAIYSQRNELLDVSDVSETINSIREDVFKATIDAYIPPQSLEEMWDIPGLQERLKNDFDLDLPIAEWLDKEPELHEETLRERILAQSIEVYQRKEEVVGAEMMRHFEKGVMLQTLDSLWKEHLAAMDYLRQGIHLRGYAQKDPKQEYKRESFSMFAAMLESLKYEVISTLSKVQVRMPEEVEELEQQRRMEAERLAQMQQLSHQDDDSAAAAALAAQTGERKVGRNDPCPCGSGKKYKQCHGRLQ

Structure (SMILES): CCOc1ccc(NC(=O)NCc2csc(NC)n2)cc1C
- Percent Effect [1]: -1.88%
- Percent Effect [2]: 10.8%
- Percent Effect [3]: -11.1%
- Percent Effect [4]: 14.3%
- Percent Effect (Trypanosoma cruzi): 1.95%
- Percent Effect [5]: 0.924%
- Percent Effect [6]: -1.26%
- Percent Effect (Homo sapiens): 19.8%
- Percent Effect [7]: 12.9%
- Percent Effect [8]: 23.2%
- Percent Effect [9]: -3.54%

Structure (SMILES): Clc1ccc2cccnc2c1CN1CCCC1Cn1cncn1 (stereo unspecified)
- Percent Effect [1]: -1.02%
- Percent Effect [2]: -10.8%
- Percent Effect [3]: -3.88%
- Percent Effect [4]: -0.559%
- Percent Effect (Trypanosoma cruzi): -5.85%
- Percent Effect [5]: 4.99%
- Percent Effect [6]: 7.18%
- Percent Effect (Homo sapiens): 63.7%
- Percent Effect [7]: 7.92%
- Percent Effect [8]: -1.22%
- Percent Effect [9]: 5.04%

Structure (SMILES): O=C(Cc1ccsc1)N1CCCC(c2n[nH]c3nccnc23)C1 (stereo unspecified)
- Percent Effect [1]: -5.56%
- Percent Effect [2]: 14.9%
- Percent Effect [3]: 11.9%
- Percent Effect [4]: -1.03%
- Percent Effect (Trypanosoma cruzi): 4.94%
- Percent Effect [5]: -1.16%
- Percent Effect [6]: 15.9%
- Percent Effect (Homo sapiens): 17.3%
- Percent Effect [7]: 2.15%
- Percent Effect [8]: 9.09%
- Percent Effect [9]: -4.76%

Structure (SMILES): Cc1nn(C)c(C)c1CCC(=O)N1CCCC1Cn1cccn1 (stereo unspecified)
- Percent Effect [1]: -4.71%
- Percent Effect [2]: -2.7%
- Percent Effect [3]: 5.43%
- Percent Effect [4]: -1.49%
- Percent Effect (Trypanosoma cruzi): -3.52%
- Percent Effect [5]: 2.08%
- Percent Effect [6]: 3.63%
- Percent Effect (Homo sapiens): -0.691%
- Percent Effect [7]: 1.98%
- Percent Effect [8]: 11%
- Percent Effect [9]: 1.96%

Structure (SMILES): CN(C)C(=O)CS(=O)(=O)Cc1cc(Cl)c2c(c1)OCO2
- Percent Effect [1]: -3.08%
- Percent Effect [2]: 18.4%
- Percent Effect [3]: -1.27%
- Percent Effect [4]: 2.86%
- Percent Effect (Trypanosoma cruzi): -0.654%
- Percent Effect [5]: 3.96%
- Percent Effect [6]: 5.16%
- Percent Effect (Homo sapiens): -13.9%
- Percent Effect [7]: 6.4%
- Percent Effect [8]: 23.5%
- Percent Effect [9]: -7.39%

Structure (SMILES): O=C(CO[C@@H]1CC[C@H]2[C@H]1OCCN2CC1CCOCC1)N1CCCC1
- Percent Effect [1]: -4.19%
- Percent Effect [2]: 0%
- Percent Effect [3]: 2.42%
- Percent Effect [4]: -1.24%
- Percent Effect (Trypanosoma cruzi): -3.12%
- Percent Effect [5]: 2.08%
- Percent Effect [6]: 11.1%
- Percent Effect (Homo sapiens): 2.51%
- Percent Effect [7]: 8.91%
- Percent Effect [8]: 8.54%
- Percent Effect [9]: 1.37%

Structure (SMILES): O=C(CN1CC(n2cccn2)C1)NCCc1c[nH]c2ccccc12
- Percent Effect [1]: -3.91%
- Percent Effect [2]: -2.7%
- Percent Effect [3]: 143%
- Percent Effect [4]: 3.66%
- Percent Effect (Trypanosoma cruzi): 2.69%
- Percent Effect [5]: -0.924%
- Percent Effect [6]: -4.13%
- Percent Effect (Homo sapiens): 10.4%
- Percent Effect [7]: 0.99%
- Percent Effect [8]: 11%
- Percent Effect [9]: 7.61%

Structure (SMILES): N#Cc1ccc(C(=O)N2CCC3(CC2)C(=O)Nc2ccccc23)cn1
- Percent Effect [1]: -4.93%
- Percent Effect [2]: 8.11%
- Percent Effect [3]: 0.0753%
- Percent Effect [4]: 1.98%
- Percent Effect (Trypanosoma cruzi): -0.684%
- Percent Effect [5]: 2.73%
- Percent Effect [6]: 9.87%
- Percent Effect (Homo sapiens): 0.335%
- Percent Effect [7]: 10.8%
- Percent Effect [8]: 18.5%
- Percent Effect [9]: -4.78%

Structure (SMILES): NC(=O)CCN1CCC(C(=O)c2cc(F)ccc2F)CC1
- Percent Effect [1]: -1.09%
- Percent Effect [2]: 7.89%
- Percent Effect [3]: -2.87%
- Percent Effect [4]: -1.51%
- Percent Effect (Trypanosoma cruzi): 3.21%
- Percent Effect [5]: -5.92%
- Percent Effect [6]: 0.671%
- Percent Effect (Homo sapiens): -0.792%
- Percent Effect [7]: 3.19%
- Percent Effect [8]: 2.6%
- Percent Effect [9]: -16%

Structure (SMILES): CCCN1CCC(N(Cc2ncc(C)o2)C(C)=O)C1 (stereo unspecified)
- Percent Effect [1]: -6.17%
- Percent Effect [2]: 0%
- Percent Effect [3]: -14.9%
- Percent Effect [4]: 26.2%
- Percent Effect (Trypanosoma cruzi): 2.05%
- Percent Effect [5]: -0.744%
- Percent Effect [6]: 22.6%
- Percent Effect (Homo sapiens): 1.11%
- Percent Effect [7]: 3.23%
- Percent Effect [8]: 1.24%
- Percent Effect [9]: -1.33%

Structure (SMILES): COCCN(C)C[C@@H]1CN(C(=O)c2cccc(C(F)(F)F)c2)C[C@@H]1CO
- Percent Effect [1]: -0.782%
- Percent Effect [2]: 2.7%
- Percent Effect [3]: 1.75%
- Percent Effect [4]: 21.1%
- Percent Effect (Trypanosoma cruzi): 5.79%
- Percent Effect [5]: 10%
- Percent Effect [6]: 13.4%
- Percent Effect (Homo sapiens): -3.37%
- Percent Effect [7]: 2.65%
- Percent Effect [8]: 14.6%
- Percent Effect [9]: -4.78%
